23 compounds from PubChem BioAssay AID493067 (National Center for Advancing Translational Sciences (NCATS), 2011) can be followed below.

Records with an inconclusive call do not appear. Activity calls are given as the source filed them. Calls come from the whole dose curve; as a rule, active = well fitted activation curve with a large enough effect; inconclusive = small, poorly fitted or top-dose-only effect; inactive = flat fitted curve, though single readings scatter.

A short description of this assay: Confirmation Concentration-Response Assay for qHTS Assay for Epigenetic Modulators. The note with it: murine C127i LDR cells, GFP reporter derepression, 30 h; series mostly up to 46.1 µM. The text has this: NIH Molecular Libraries Screening Centers Network [MLSCN] NIH Chemical Genomics Center [NCGC] MLSCN Grant: 1 X01 MH079860-01 Assay Provider: Elisabeth D. Martinez, University of Texas SW Medical Center NCGC Assay Overview: This assay, used for the primary screen, was employed here to confirm actives identified from the Locus Derepression (LDR) assay (PubChem AID 1865). The LDR assay detects the derepression of a GFP reporter that is stably integrated in a region of the genome of murine c127i mammary cells that is presumably silenced. Compounds that derepress or induce this reporter locus are identified by enumerating GFP positive cells using an Acumen Explorer Ex3 (TTP Labtech) laser-scanning microplate cytometer.
NCGC Assay Protocol Summary: Three hundred LDR cells in 5 uL per well were dispensed into black, clear-bottom 1536-well plates. Twenty-three nL compound was transferred to the assay plate and cells were incubated 30 hours at 37 C. Medium was removed, cells were washed two times with PBS, and GFP-positive cells were enumerated as fluorescent objects between the sizes of 20 to 120 um width and depth using an Acumen Explorer Ex3 (TTP Labtech) laser-scanning microplate cytometer. For further details, see Johnson, RL, Huang, W, Jadhav, A, Austin, CP, Inglese, J, Martinez, ED (2008). A quantitative high-throughput screen identifies potential epigenetic modulators of gene expression. Anal Biochem 375: 237-48.
In the case of `CC(=O)[C@H](CC(C)C)NC(=O)[C@@H](CC(C)C)NC(=O)[C@H](CC(C)C)NC(=O)OCc1ccccc1`, the Potency is 3.98 µM (active).
Consider `Cc1cccn2c(=O)c(/C=C3\SC(=S)N(CC(C)C)C3=O)c(NCCCOC(C)C)nc12`, for which the Potency is 3.55 µM (active).
In the case of `CCc1nnc(NC(=O)c2cccc(C(=O)Nc3nnc(CC)s3)n2)s1` it was 7.94 µM (active); in that of `O=C(CSc1cccc[n+]1[O-])c1ccccc1Br`, 25.1 µM (active).
As for `COc1cccc(/C=N/Nc2nc(Nc3ccccc3)nc(-n3nc(C)cc3C)n2)c1O`, the Potency is 3.98 µM (active).
In the case of `Oc1ccc(Br)cc1C=Nc1ccc2c3c(cccc13)CC2` it was “inactive”; in that of `CCOC(=O)c1cc2c(=O)n3ccccc3nc2n(Cc2ccco2)c1=NC(=O)c1ccc(Br)cc1`, 15.8 µM (active).
The same measure for `O=C(O)CCCCCN1C(=O)/C(=C\c2ccc(-c3ccc(Cl)cc3)o2)SC1=S`: 7.94 µM (active); for `Cc1ccc(/C=[N+](\[O-])c2ccc(N(C)C)cc2)c2nsnc12`: “inactive”; for `CCOn1c(=O)c[n+]([O-])c2ccccc21`: “inactive”.
Regarding `CCc1ccc(NC(=O)C2CCC(CNS(=O)(=O)c3ccc4c(c3)CC(C)N4C(C)=O)CC2)cc1` (stereo not drawn), the Potency result was “inactive”.
Turning to `CN(C)S(=O)(=O)c1ccc2c(c1)/C(=C/c1cc3c([nH]1)CCCC3)C(=O)N2`, the Potency was 14.1 µM (active).
With `S=C(Nc1ccccc1)c1ccccn1`, the Potency is 15.8 µM (active).
The same measure for `CCOc1ccc(NC(=O)c2nc(S(=O)(=O)Cc3ccccc3F)ncc2Cl)cc1`: “inactive”; for `CN(c1ccccc1)S(=O)(=O)c1nnc(NC(=O)c2ccccc2)s1`: “inactive”.
The same measure for `Cc1cc(N2CCN(c3ccc([N+](=O)[O-])c4cccnc34)CC2)c2ccccc2n1`: 12.6 µM (active); for `CCN(CC)c1ccc2c(c1)oc(=O)c1c(Cl)cc(=O)oc12`: 3.98 µM (active).
`N#CC1=C(N)n2c(s/c(=C\c3cccs3)c2=O)=C(C#N)C1c1cccs1` (stereo not drawn): the Potency was 15.8 µM (active).
The same measure for `N#Cc1sc2nc(-c3ccccc3)cc(C(F)(F)F)c2c1N`: 15.8 µM (active).
The same measure for `Cc1nc(CSc2nsc(/C=C/N(C)C)c2C#N)cs1`: “inactive”.
The same measure for `COc1ccc2c(C)nc(Nc3nc(-c4ccccc4)cc(=O)[nH]3)nc2c1`: 4.47 µM (active); for `CC1=C/C(=N\NC(=S)Nc2cccnc2)CC(C)(C)C1`: 3.16 µM (active).
Regarding `COCCNC(=S)N/N=C(\C)c1ccccc1O`, the Potency is 6.31 µM (active).
